# Bioassay records (PubChem)
# PolyA inh – inhibitors of polyadenylation in S. cerevisiae; S. cerevisiae SKY197-pL101 polyadenylation reporter, beta-gal luminescence; efflux-impaired pdr1/pdr3 knockout yeast; score 100 = 6 SD above DMSO; activity score, % at 12 µM; hit rate 0.02% among 300,000;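 active = lowest replicate activity score at least 50, where 100 means six control SD above control mean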;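 note: yeast exposed to compound for 9 h at 30 °C; higher score means more reporter readthrough which indicates perturbed polyadenylation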
# hgDAF-12 ag – hgDAF-12 agonism, primary luciferase screen. HEK293 GAL4-hgDAF12 UAS-luciferase reporter, agonist luminescence; normalized to butyrate control. activation, % at 6.8 µM. hit rate 1.8% among 370,000. AID 687014;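 active = activation above a cutoff set at the mean of all screened compounds plus 3 SD, cut at about 10% in these data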;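 note: 0% = DMSO wells and 100% = sodium butyrate wells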
# hcDAF-12 act – activators of H. contortus DAF-12 nuclear receptor | HEK293 hcDAF-12 lit1-tk-luc reporter, luminescence; 0% DMSO, 100% Δ7-dafachronic acid | activation, % at 6.8 µM | hit rate 1.4% among 370,000 | AID 652067;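 active = activation above the mean of all tested compounds plus 3 SD, cut at about 5.5% in these data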;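 note: 100% = response to 3 µM Δ7-dafachronic acid high control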
# ssDAF12 agonist – S. stercoralis DAF-12 activation, primary screen. HEK293 ssDAF-12/GRIP1 lit1-tk-luc reporter, luminescence; % of 3 µM dafachronic acid response. activation, % at 6.8 µM. hit rate 1% among 370,000;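 active = activation above the mean over all tested compounds plus 3 SD, cut at about 0.9% in these data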;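 note: 0% = DMSO-only wells and 100% = 3 µM delta7-dafachronic acid wells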
# DAX1 inh-1 – DAX1 (NR0B1) inhibition, primary screen; HEK293T StAR-luciferase reporter, SF-1/DAX-1 repression relief; inhibition, % at 6.8 µM; hit rate 1.1% among 370,000; AID 652010;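 active = inhibition above the mean over all tested compounds plus 3 SD, cut at about 3.6% in these data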;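 note: 0% = DAX-1 cells with DMSO and 100% = cells lacking DAX-1 with DMSO; higher inhibition means more luminescence from relief of DAX-1 repression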
# DAX1 inh-2 – inhibitors of human orphan nuclear receptor DAX1 (NR0B1); P51843; HEK293 Gal4-DAX1 luciferase reporter, luminescence; inhibition, % at 6.75 µM; hit rate 0.99% among 340,000; AID 504766;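 active = inhibition above the mean over all tested compounds plus 3 SD, cut at about 4.2% in these data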;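 note: 0% = DAX1-transfected cells with DMSO and 100% = empty-vector control cells with DMSO; inhibition shows as a rise in luminescence from relieved DAX1 repression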
# Target sequence (P51843 207-470 limits assumed): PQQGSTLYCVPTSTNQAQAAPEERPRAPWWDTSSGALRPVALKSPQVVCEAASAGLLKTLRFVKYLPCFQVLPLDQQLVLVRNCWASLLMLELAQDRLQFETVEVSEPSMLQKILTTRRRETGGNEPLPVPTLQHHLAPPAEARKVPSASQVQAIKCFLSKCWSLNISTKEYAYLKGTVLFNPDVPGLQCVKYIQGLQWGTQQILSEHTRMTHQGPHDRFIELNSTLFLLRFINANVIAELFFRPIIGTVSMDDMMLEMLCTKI
# * marks the source's active call; other numbers are inactive results; ? = inconclusive; . = no result shown. In the library only some 4.1% were active in any assay of this set; here they are far more common.
SMILES,PolyA inh,hgDAF-12 ag,hcDAF-12 act,ssDAF12 agonist,DAX1 inh-1,DAX1 inh-2
CCOC(=O)c1cccnc1SCc1cc(=O)n2ccccc2n1,16.2,3.4,4.0,2.1*,1.7,-0.2
CCCCNC(=O)C1CCN(S(=O)(=O)N2CCCCCC2)CC1,-1.7,0.0,5.9*,0.0,0.5,-1.3
O=[N+]([O-])c1ccc(C2=NN(c3ccccc3)C(c3ccco3)C2)cc1 (stereo not drawn),4.9,4.3,0.0,-0.3,0.2,6.4*
COc1cccc(CCc2nnc(CCC(=O)N3CCCC3c3nccs3)o2)c1 (stereo not drawn),14.3,-1.7,-0.9,-1.9,-0.3,4.2*
CCN(CC1CCCO1)C(=O)C1CCN(C2CCN(Cc3ccccc3C)CC2)CC1 (stereo not drawn),-6.7,-2.4,-1.1,-0.9,-1.3,-0.1
CCC1CCCCN1CCCNC(=O)c1ccc(N2CCCC2=O)cc1 (stereo not drawn),-10.7,-0.3,0.7,-1.0,-1.0,0.7
Cc1cc(Oc2nc3c(C)cccn3c(=O)c2/C=C(\C#N)S(=O)(=O)c2ccccc2)ccc1Cl,-10.9,3.9,6.2*,0.7,0.8,0.2
O=C(/C=C(\Nc1cc(Cl)c(Cl)c(Cl)c1)c1ccccc1)c1ccccc1,.,6.5,5.4,1.5*,1.0,.
CCN(CC)c1ccc(/C=N\NC(N)=O)cc1,-0.2,-6.1,-2.8,-1.4,-0.6,-0.6
O=c1cc(CN(Cc2ccccc2)Cc2ccccc2)c2c(ccc3ccccc32)o1,.,1.1,2.8,1.8*,1.0,.
O=C(O)c1cc(-c2cc3ccccc3o2)nn1-c1ccccc1,6.6,1.9,5.8*,2.5*,0.1,0.6
COC(=O)c1cc(N=Nc2c(C)[nH]c3ccccc23)cc(C(=O)OC)c1,12.2,3.3,-0.4,-0.8,0.0,0.8
CC(C)NC(=O)Nc1cccc2c1O[C@H](CN(C)C(=O)NC1CCCCC1)[C@H](C)CN([C@H](C)CO)C2=O,.,0.8,-0.9,-0.6,-0.3,1.1
CN1CCC(=NNC(=O)C(=O)NC(C)(C)C)CC1,6.6,2.8,1.4,-1.1,0.3,0.8
COc1ccc(CN2CCC(CNC(=O)Nc3ccc(C)c(F)c3)CC2)cc1,.,7.7,1.4,-1.4,0.8,.
O=C(Nc1ccc(NC(=O)c2ccco2)cc1)c1ccco1,7.7,6.9,1.6,-0.6,4.4*,-0.4
O=C(CSc1ccc(-c2ccccn2)nn1)c1ccc(F)cc1,?,5.0,-0.4,-1.9,0.6,-0.4
CC(=O)c1ccc(NC(=O)Nc2cccnc2)cc1,.,4.7,1.1,0.0,4.1*,0.5
CC(=O)Nc1ccc(S(=O)(=O)NCC2CCN(C(=O)C(=O)c3cc4ccccc4o3)CC2)cc1,.,-0.1,-0.1,-1.0,-0.6,.
O=C(c1cc(-c2ccc(F)cc2)on1)N1CCCC1,12.4,13.1*,3.5,-0.9,2.5,0.8
CC(C)n1nnnc1C1(C)CSCC(=O)N1Cc1cccc(F)c1 (stereo not drawn),.,0.3,1.9,-0.6,0.0,.
CCOC(=O)NC(=O)c1cn(Nc2ncc(Cl)cc2C(F)(F)F)c(=O)[nH]c1=O,20.4,-0.8,0.2,-1.8,-0.3,6.2*
CCOC(=O)CC(=O)CSc1nc2c(C)c(C)ccc2cc1C,-4.2,0.1,0.5,-0.3,0.0,-0.6
O=C(NNC(=O)c1ccc([N+](=O)[O-])cc1Cl)c1ccncc1,-12.2,3.1,2.8,1.0*,0.6,1.1
O=C(N/N=C/c1ccccc1O)c1cccc(C(F)(F)F)c1,10.6,-6.9,-2.8,-2.1,-3.0,-2.2
C[C@H]1Cn2cnc(C(=O)N3CCN(c4ccccc4)CC3)c2C(=O)N1,.,-2.2,0.3,-0.6,-1.2,.
CCOC(=O)C1=C(COC(=O)CNS(=O)(=O)c2ccc(C)c(C)c2)NC(=O)NC1C (stereo not drawn),.,-1.8,-0.5,-0.8,-1.5,0.5
CC(C)c1ccc(NC(=S)N2CCCC2)cc1,-2.6,6.1,5.2,-0.2,3.9*,2.0
